ALOX12 inh – ALOX12 (human) lipoxygenase inhibition. P18054. Potency, µM (highest dose often 108 µM), for the others: at the top dose activity change, negative = inhibition, actives largely listed as inhibitors. purified 12hLO, xylenol orange hydroperoxide absorbance. 1.1% of 580,000 active; note: potency is the fitted concentration of half-maximal effect; % is set by controls: 0 for no effect and ±100 for the full control effect
Target sequence (P18054 whole entry, looked up): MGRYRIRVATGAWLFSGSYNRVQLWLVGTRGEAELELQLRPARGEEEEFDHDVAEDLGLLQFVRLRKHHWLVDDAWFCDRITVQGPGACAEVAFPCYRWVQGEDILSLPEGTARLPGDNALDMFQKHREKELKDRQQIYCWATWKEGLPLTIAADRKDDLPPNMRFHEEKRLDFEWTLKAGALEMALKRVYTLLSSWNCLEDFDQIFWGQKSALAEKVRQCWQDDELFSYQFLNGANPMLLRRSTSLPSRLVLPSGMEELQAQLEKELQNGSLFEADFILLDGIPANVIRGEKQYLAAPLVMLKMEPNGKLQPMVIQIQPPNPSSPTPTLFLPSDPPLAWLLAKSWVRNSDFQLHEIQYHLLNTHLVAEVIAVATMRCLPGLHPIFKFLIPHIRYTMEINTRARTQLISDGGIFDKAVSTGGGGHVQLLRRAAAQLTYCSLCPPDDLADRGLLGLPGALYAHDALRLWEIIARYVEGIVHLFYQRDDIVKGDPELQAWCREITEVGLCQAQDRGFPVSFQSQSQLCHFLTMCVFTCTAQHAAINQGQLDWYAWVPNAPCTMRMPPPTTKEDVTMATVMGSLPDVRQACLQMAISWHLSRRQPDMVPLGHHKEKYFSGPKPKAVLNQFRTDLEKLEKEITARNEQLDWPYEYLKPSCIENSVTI
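Hydroperoxide product was detected by ferrous iron/xylenol orange as the 573 to 405 nm absorbance ratio. Arachidonic acid at 40 uM (final) was turned over for 30 min at room temperature by 150 nM human 12hLO, pH 7.0 Hepes buffer, after 15 min compound preincubation.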
p53 reactivator – mutant p53 re-activation in reporter cells. H1299 p53-A138V BP100-luciferase reporter, luminescence, 24 h. Potency, µM (doses to about 92.2 µM), for the others: top-dose activity change, positive = activation, most hits filed as activators. 0.063% of 320,000 active. AID 504706; note: potency is the fitted concentration of half-maximal effect; % of control where 0% means no effect; nearly all actives have a fitted effect of over 45% in size
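p53-null H1299 cells stably carrying temperature-sensitive p53-A138V and a BP100-luciferase reporter were pinned with compounds (4-point, 1:5 series) and held 24 hrs at 37 deg C. Luminescence was read 10 min after detection reagent.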
PINK1 expr mod – PINK1 expression modulation; Potency, µM (highest dose often 76.6 µM), without a hit: at the top dose activation (PINK1 increase), actives largely listed as activators; 0.2% of 410,000 active; PINK1 immunofluorescence, high-content cytometry, 24 h; active = well fitted activation curve with a large enough effect; inconclusive = small, poorly fitted or top-dose-only effect; cell line not stated here; note: potency is the fitted concentration of half-maximal effect; % of control where 0% means no effect; nearly all actives have a fitted effect of over 65% in size
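PINK1 protein level read as immunofluorescence by microplate cytometer in a fixed, stained stable cell line after 24 h exposure to five compound concentrations, with CCCP as control.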
CCT chaperon mod – modulators of cytosolic chaperonin (CCT/TRiC) activity. activity change, % (no concentration beside the values), hits read low. purified chaperonin ATPase assay, HTRF ADP detection, 30 min. 0.3% of 360,000 active. AID 651819; in the data active = activity change below about -30%; note: % is set by controls: 0 for no effect and ±100 for the full control effect
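First, chaperonin was dispensed at 40 nM or 20 nM final depending on batch activity. Next, compounds were pinned at 76 uM and ATP added at 10 uM. After 30 min at 37 °C, ADP detection reagents ran 30 min at ambient temperature.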
MmCpn inh – M. maripaludis TRiC chaperonin inhibition | purified Mm-Cpn ATPase, ADP Transcreener TR-FRET | AID 504842 | Potency, µM (series often up to 76.9 µM), for inactives: at the top dose activity, negative = inhibition, usual class: inhibitors | 0.031% of 330,000 active; note: potency is the fitted concentration of half-maximal effect; % is set by controls: 0 for no effect and ±100 for the full control effect; nearly all actives have a fitted effect of over 80% in size
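Purified archaeal Mm-CPN (25nM final) preincubated 10 min at 37degC with compound, then 10uM ATP for 30 min at 37degC; ADP measured by HTRF Transcreener TR-FRET; buffer 30 mM TRIS pH 7.4, 100mM KCl, 5mM MgCl2, 1mM DTT.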
ASM inhibitor – blocks human secretory acid sphingomyelinase; P17405; placental ASM, HMU-PC fluorogenic substrate, 60 min; Potency, µM (series often up to 57.5 µM), inactives show at the top dose activity change, negative = inhibition, actives largely listed as inhibitors; 0.006% of 340,000 active; note: potency is the fitted concentration of half-maximal effect
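Fluorogenic HMU-PC substrate (9 uM final) is turned over by placental ASM in 60 min at 37 C after a 10 min compound preincubation. Reaction ended by alkaline stop (pH 10), with fluorescence read at 386/447 nm.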
* hit, by the source's call; i = inactive; ? = inconclusive; nt = no result shown; ! = not confirmed by another sample. Hits are enriched below; roughly 1.4% of the tested compounds scored in any of these assays. Unless noted, calls come from the whole dose curve; as a rule, active = well fitted curve in the direction sought with a large enough effect; inconclusive = small, poorly fitted or top-dose-only effect, or another doubt; inactive = no such curve, though single readings can be large; an effect the other way counts as inactive or inconclusive.

SMILES	ALOX12 inh	p53 reactivator	PINK1 expr mod	CCT chaperon mod	MmCpn inh	ASM inhibitor
Cc1ccc(-c2n[nH]c(=S)n2/N=C/c2cccn2C)cc1	25.1µM*	-6.6%	-0.2%	-2.6	-0.7%	-1.1%
Cc1ccc(/C=C/C(=O)Nc2ccc([N+](=O)[O-])cc2)o1	6.31µM*	?	?	-3.3	1.0%	-0.7%
Cc1ccc(CNC(=O)CN2C(=O)c3ccccc3S2(=O)=O)cc1	-17.9%	10.8%	7.0%	-0.5	1.6%	2.6%
NC1(C(=O)O)CCC1	1.41µM*!	nt	nt	nt	nt	nt
Cn1ccc2c(N3CCCCC3)cc3c(c21)C1CCC3C1 (configuration not stated)	?	nt	6.6%	-1.0	nt	nt
Cc1ccc(Cl)cc1N1C(=O)CC(Sc2ccccc2N)C1=O (configuration not stated)	?	nt	1.4%	-32.6*	nt	nt
CCN(CCC(=O)Nc1cc(OC)cc(OC)c1)Cc1ccccc1	-19.4%	-2.1%	-2.6%	-1.1	-0.3%	-1.1%
COc1ccc(C2c3cc4c(cc3OC(N3CCOCC3)C2C)OCO4)c(OC)c1 (configuration not stated)	1.0%	nt	-4.4%	-2.8	nt	-4.2%
CC(=O)Nc1cc(-c2ccccc2F)cn2c(-c3ccccc3)cnc12	-14.7%	nt	1.4%	-35.7*	nt	nt
CCCCOCCCNC(=O)CCC(=O)NCC(CC)CCCC (configuration not stated)	-34.7%	nt	nt	nt	nt	nt
N#C/C(=C/c1ccc(N2CCCCCC2)o1)c1cccc(F)c1	?	-17.4%	8.91µM*	-3.4	-0.1%	-11.4%
Cc1ccc(O)c(NC2=C(Cl)C(=O)N(Cc3ccccc3)C2=O)c1	5.62µM*	-0.5%	7.1%	-2.4	-2.4%	-14.8%
CC1Sc2ccccc2N(Cc2ccc(OC(F)(F)F)cc2)C1=O (configuration not stated)	10.8%	nt	?	-1.9	nt	nt
CCc1nc2c(OCC(=O)c3ccc(Cl)cc3Cl)cccn2c1N(C=O)Cc1ccccc1	14.1µM*	nt	-0.5%	0.8	nt	nt
Cc1nc2ccc3[nH]c(C)c(C)c3c2s1	4.2%	nt	nt	nt	nt	nt
CC(C)(C)Cc1nnc(NC(=O)CSc2ccccc2)s1	17.8µM*	nt	4.5%	0.0	-0.9%	-0.2%
C/C(=N\NC(=S)NCc1ccccc1)c1cccc(Br)c1	31.6µM*	?	7.1%	-2.9	1.6%	-8.5%
O=[N+]([O-])c1ccccc1-c1ccc(CN2CCN(c3ccccc3)CC2)o1	?	nt	1.0%	-0.1	2.6%	26.2%
O=C(CSc1nnc2ccc(-c3cccs3)nn12)N1CCOCC1	4.4%	nt	nt	nt	nt	nt
Cc1ccc2c(c1)S/C(=C/c1ccc[n+](C)c1)N2CCO	0.0%	-0.9%	4.2%	-0.4	-4.1%	-8.4%
CC(Oc1ccc(Cl)cc1)C(=O)NNC(=S)NC(=O)c1ccco1 (configuration not stated)	44.7µM*	4.1%	-1.1%	-2.6	0.0%	8.9%
O=C(OCc1c(F)cccc1Cl)c1cnc2ccccc2n1	-10.6%	3.8%	0.6%	0.1	-5.1%	0.9%
O=C1NN(c2ccc(Cl)cc2)C(=O)/C1=C\c1ccc(-c2cccc(C(=O)O)c2)o1	39.8µM*	9.3%	-0.4%	-2.9	-0.7%	-1.0%
O=C(Cn1cccc1C(=O)c1ccccc1)NCCCc1ccccc1	-6.2%	15.4%	-0.7%	-3.5	2.2%	1.9%
CCOC(=O)c1c(NC(=O)C[n+]2ccc(Cc3ccccc3)cc2)sc(C)c1C	44.7µM*	-7.3%	2.6%	0.2	0.1%	?
SMILES	ALOX12 inh	p53 reactivator	PINK1 expr mod	CCT chaperon mod	MmCpn inh	ASM inhibitor
CC(=O)NC(c1ccc(C)cc1)c1cc([N+](=O)[O-])c2cccnc2c1O (configuration not stated)	44.7µM*	8.7%	23.0%	0.2	-10.1%	-5.9%
c1coc(CN2CC(Oc3ccc(-c4noc(-c5ccncc5)n4)cc3)C2)c1	-20.8%	nt	nt	nt	nt	nt
C=CCNC(=S)NN=C1CCCCCCC1	14.1µM*	2.3%	0.8%	-0.8	-3.3%	-0.5%
Cn1c(N)c(C(=O)CSc2ccc3c(c2)OCCO3)c(=O)n(C)c1=O	0.0%	21.2%	-0.8%	-0.2	-3.7%	-10.4%
COc1ccc2c(c1)C(n1ccc3ccccc31)C(=O)N2Cc1ccc(C(C)C)cc1 (configuration not stated)	14.1µM*	nt	nt	nt	nt	nt
CCOC(=O)c1cc(C(O)(C(=O)OC)C(F)(F)F)c(N)o1 (configuration not stated)	-13.0%	nt	nt	nt	nt	nt
COc1ccc2c(c1)C(n1c(C)ccc1C)C(=O)N2Cc1ccc(C(F)(F)F)cc1 (configuration not stated)	12.6µM*	nt	nt	nt	nt	nt
COc1ccc(/C=C2\SC(=S)N(CC(=O)OCC(=O)Nc3cc(Cl)cc(Cl)c3)C2=O)cc1	39.8µM*	10.9%	-0.2%	-1.3	-5.6%	-25.7%
CCOc1ccc(C(C)NC(=O)c2snnc2CC)cc1OCC (configuration not stated)	151.1%	nt	nt	nt	nt	nt
CC(C)Cn1cc(NC(=O)N2CCN(c3cccc(C(F)(F)F)c3)CC2)c2ccccc2c1=O	-23.0%	nt	-2.1%	nt	nt	nt
S=c1nc(-c2ccccc2Cl)[nH][nH]1	15.8µM*	9.5%	1.5%	-1.6	-2.7%	1.5%
Nc1cc(Cc2ccccc2)ccc1O	5.62µM*	nt	0.3%	0.2	nt	3.5%
CC(C)=CCc1c(O)cc2c(c1O)C(=O)CC(c1ccccc1)O2 (configuration not stated)	7.7%	nt	6.2%	0.6	nt	-2.0%
O=C(CSc1nccnc1N1CCN(c2ccc(F)cc2)CC1)Nc1ccc(F)cc1	-11.1%	nt	nt	nt	nt	nt
CC(C(=O)N1CCCN(c2cc(-c3ccc(Cl)cc3)[nH]n2)CC1)c1ccccc1 (configuration not stated)	-3.1%	nt	nt	nt	nt	nt
COCc1nnc(NC(=O)CCn2ccc3cc(OC)ccc32)s1	-0.8%	nt	nt	nt	nt	nt
CC1(C)CC(=O)C/C(=N/NC(=O)C2CCCCC2)C1	20.5%	nt	nt	nt	nt	nt
Cc1ccc2nc(-c3sc4nc(C)ccc4c3N)[nH]c2c1	35.5µM*	?	-1.2%	1.2	-7.6%	96.4%
CCCn1nc(S(=O)(=O)N2CCCC2)c(C(=O)OCC)c1C	11.2µM*	nt	nt	nt	nt	nt
COC(=O)[C@@H](NC(=O)Nc1ccc2oc(-c3cccnc3)nc2c1)C(C)C	-2.1%	nt	nt	nt	nt	nt
O=C(NCCc1ccncc1)Nc1cccc(Cl)c1	-6.7%	-2.1%	1.6%	-0.4	-2.1%	1.2%
CCCCCCn1nc(C(=O)Nc2ccc(OC)c(Cl)c2)c2ccccc2c1=O	16.3%	nt	nt	nt	nt	nt
COc1ccccc1N(C)c1cc2c(c3c1ccn3C)C1CCC2C1 (configuration not stated)	39.8µM*	nt	2.0%	1.0	nt	nt
COc1cccc(OC/C(=N\O)c2ccc(OCC(N)=O)cc2O)c1	52.3%	nt	nt	nt	nt	nt
O=C(NCCCc1ccccc1)c1cc(=O)[nH]c2ccccc12	-2.9%	nt	nt	nt	nt	nt
Cn1c(C(=O)Nc2ccc(C(N)=O)cc2)cc2ccccc21	-5.4%	nt	nt	nt	nt	nt

Source: PubChem
